{"source": "the supplement of paper PMC10646978", "details_in_all_cases": "modulator concentration 10 µM", "key": {"[1]": {"tested_on": "RAW-Dual (murine macrophage reporter line)", "assay": "NF-kB reporter (SEAP) activity fold change vs agonist alone; higher = enhanced NF-kB activity", "outline": "(§1)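 In 384-well plates holding 50 000 RAW-Dual murine macrophage reporter cells per well, compound at 10 μM final was pre-incubated for 1 hour at 37 °C, after which a PRR agonist was added overnight. Supernatant SEAP read with QUANTI-Blue at 620 nm absorbance reported NF-κB, and Lucia luciferase read with QUANTI-Luc luminescence reported IRF. Fold change values come from dividing each reporter signal by the mean of agonist-only control wells on the same plate, averaged over replicate plates with propagated errors.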"}, "[2]": {"tested_on": "RAW-Dual (murine macrophage reporter line)", "assay": "IRF reporter (Lucia luciferase) activity fold change vs agonist alone; higher = enhanced IRF activity", "outline": "as §1"}, "[3]": {"tested_on": "RAW-Dual (murine macrophage reporter line)", "assay": "viability score (confluency relative to resting cells, overnight) (fraction); higher = more viable, active = viable (0.7 or more)", "outline": "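Compound was added at a final 10 μM to RAW-Dual macrophages in 384-well plates and left overnight. Confluency was imaged with IncuCyte, and two masks were generated in IncuCyte software over all imaged wells. Each viability score is confluency relative to resting cells, and a compound met the cutoff only when both masks were above 70% of resting cells.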"}, "[4]": {"details": "agonist: CpG ODN 1826 0.5 ug/mL"}}, "note": "± gives the standard deviation.", "data": [{"compound": "CN1C(=N)NC(=O)C1=Cc1cc(Br)cc(Br)c1O", "values": [{"measurement": "NF-kB reporter", "setting": "[1]; [4]", "value": "0.879 ± 0.099"}, {"measurement": "NF-kB reporter", "setting": "[1]; agonist: LPS 0.1 ug/mL", "value": "0.898 ± 0.09"}, {"measurement": "NF-kB reporter", "setting": "[1]; agonist: MPLA […]", "value": "0.954 ± 0.04"}, {"measurement": "IRF reporter", "setting": "[2]; agonist: 3'3'-cGAMP 10 ug/mL", "value": "0.96 ± 0.069"}, {"measurement": "IRF reporter", "setting": "[2]; agonist: LPS 0.1 ug/mL", "value": "0.951 ± 0.046"}, {"measurement": "IRF reporter", "setting": "[2]; agonist: MPLA […]", "value": "1.01 ± 0.11"}, {"measurement": "viability score", "setting": "[3]", "value": "0.998 (active)"}]}, {"compound": "COc1cc2c(cc1OC)C(=S)NC1(CCCC1)C2", "values": [{"measurement": "NF-kB reporter", "setting": "[1]; [4]", "value": "0.886 ± 0.33"}, {"measurement": "NF-kB reporter", "setting": "[1]; agonist: LPS 0.1 ug/mL", "value": "0.985 ± 0.12"}, {"measurement": "NF-kB reporter", "setting": "[1]; agonist: MPLA […]", "value": "0.941 ± 0.1"}, {"measurement": "IRF reporter", "setting": "[2]; agonist: 3'3'-cGAMP 10 ug/mL", "value": "0.962 ± 0.04"}, {"measurement": "IRF reporter", "setting": "[2]; agonist: LPS 0.1 ug/mL", "value": "1.04 ± 0.16"}, {"measurement": "IRF reporter", "setting": "[2]; agonist: MPLA […]", "value": "1.28 ± 0.23"}, {"measurement": "viability score", "setting": "[3]", "value": "0.596 (inactive)"}]}, {"compound": "CNC(=O)[C@H](Cc1c[nH]c2ccccc12)NC(=O)[C@@H](CC(=O)NO)CC(C)C", "values": [{"measurement": "NF-kB reporter", "setting": "[1]; [4]", "value": "1.1 ± 0.26"}, {"measurement": "NF-kB reporter", "setting": "[1]; agonist: LPS 0.1 ug/mL", "value": "1.33 ± 0.074"}, {"measurement": "NF-kB reporter", "setting": "[1]; agonist: MPLA […]", "value": "1.07 ± 0.074"}, {"measurement": "IRF reporter", "setting": "[2]; agonist: 3'3'-cGAMP 10 ug/mL", "value": "0.88 ± 0.035"}, {"measurement": "IRF reporter", "setting": "[2]; agonist: LPS 0.1 ug/mL", "value": "1.07 ± 0.12"}, {"measurement": "IRF reporter", "setting": "[2]; agonist: MPLA […]", "value": "1.12 ± 0.12"}, {"measurement": "viability score", "setting": "[3]", "value": "0.995 (active)"}]}, {"compound": "Cc1cccc(OCCCOc2cccc3cccnc23)c1C", "values": [{"measurement": "NF-kB reporter", "setting": "[1]; [4]", "value": "0.735 ± 0.068"}, {"measurement": "NF-kB reporter", "setting": "[1]; agonist: LPS 0.1 ug/mL", "value": "0.895 ± 0.055"}, {"measurement": "NF-kB reporter", "setting": "[1]; agonist: MPLA […]", "value": "1.07 ± 0.1"}, {"measurement": "IRF reporter", "setting": "[2]; agonist: 3'3'-cGAMP 10 ug/mL", "value": "0.974 ± 0.053"}, {"measurement": "IRF reporter", "setting": "[2]; agonist: LPS 0.1 ug/mL", "value": "1.44 ± 0.083"}, {"measurement": "IRF reporter", "setting": "[2]; agonist: MPLA […]", "value": "1.7 ± 0.22"}, {"measurement": "viability score", "setting": "[3]", "value": "0.978 (active)"}]}, {"compound": "CC1Cc2ccccc2N1C(=O)C1CCCN1S(=O)(=O)c1ccc(Cl)cc1", "note": "(centres undefined)", "values": [{"measurement": "NF-kB reporter", "setting": "[1]; [4]", "value": "0.835 ± 0.043"}, {"measurement": "NF-kB reporter", "setting": "[1]; agonist: LPS 0.1 ug/mL", "value": "0.905 ± 0.12"}, {"measurement": "NF-kB reporter", "setting": "[1]; agonist: MPLA […]", "value": "1.27 ± 0.25"}, {"measurement": "IRF reporter", "setting": "[2]; agonist: 3'3'-cGAMP 10 ug/mL", "value": "1.01 ± 0.061"}, {"measurement": "IRF reporter", "setting": "[2]; agonist: LPS 0.1 ug/mL", "value": "1.22 ± 0.18"}, {"measurement": "IRF reporter", "setting": "[2]; agonist: MPLA […]", "value": "1.47 ± 0.52"}, {"measurement": "viability score", "setting": "[3]", "value": "0.97 (active)"}]}, {"compound": "Cc1cccc(NC(=O)C(=Cc2ccco2)NC(=O)c2ccccc2I)c1", "values": [{"measurement": "NF-kB reporter", "setting": "[1]; [4]", "value": "1.06 ± 0.087"}, {"measurement": "NF-kB reporter", "setting": "[1]; agonist: LPS 0.1 ug/mL", "value": "1.06 ± 0.081"}, {"measurement": "NF-kB reporter", "setting": "[1]; agonist: MPLA […]", "value": "1.01 ± 0.072"}, {"measurement": "IRF reporter", "setting": "[2]; agonist: 3'3'-cGAMP 10 ug/mL", "value": "0.953 ± 0.076"}, {"measurement": "IRF reporter", "setting": "[2]; agonist: LPS 0.1 ug/mL", "value": "1.15 ± 0.099"}, {"measurement": "IRF reporter", "setting": "[2]; agonist: MPLA […]", "value": "1.11 ± 0.15"}, {"measurement": "viability score", "setting": "[3]", "value": "1.01 (active)"}]}, {"compound": "O=C(O)CC(c1ccccc1)N1C(=O)c2ccccc2C1=O", "note": "(centres undefined)", "values": [{"measurement": "NF-kB reporter", "setting": "[1]; [4]", "value": "0.999 ± 0.17"}, {"measurement": "NF-kB reporter", "setting": "[1]; agonist: LPS 0.1 ug/mL", "value": "1.04 ± 0.13"}, {"measurement": "NF-kB reporter", "setting": "[1]; agonist: MPLA […]", "value": "0.963 ± 0.11"}, {"measurement": "IRF reporter", "setting": "[2]; agonist: 3'3'-cGAMP 10 ug/mL", "value": "0.976 ± 0.044"}, {"measurement": "IRF reporter", "setting": "[2]; agonist: LPS 0.1 ug/mL", "value": "1.24 ± 0.22"}, {"measurement": "IRF reporter", "setting": "[2]; agonist: MPLA […]", "value": "1.3 ± 0.21"}, {"measurement": "viability score", "setting": "[3]", "value": "1 (active)"}]}, {"compound": "Cc1nc(Nc2ncc(C(=O)Nc3c(C)cccc3Cl)s2)cc(N2CCN(CCO)CC2)n1.O", "values": [{"measurement": "NF-kB reporter", "setting": "[1]; [4]", "value": "1.55 ± 0.37"}, {"measurement": "NF-kB reporter", "setting": "[1]; agonist: LPS 0.1 ug/mL", "value": "0.307 ± 0.025"}, {"measurement": "NF-kB reporter", "setting": "[1]; agonist: MPLA […]", "value": "0.644 ± 0.041"}, {"measurement": "IRF reporter", "setting": "[2]; agonist: 3'3'-cGAMP 10 ug/mL", "value": "0.0905 ± 0.0031"}, {"measurement": "IRF reporter", "setting": "[2]; agonist: LPS 0.1 ug/mL", "value": "0.536 ± 0.063"}, {"measurement": "IRF reporter", "setting": "[2]; agonist: MPLA […]", "value": "0.656 ± 0.081"}, {"measurement": "viability score", "setting": "[3]", "value": "0.492 (inactive)"}]}, {"compound": "CCOc1ccc(C=c2sc3nc4ccccc4n3c2=O)cc1Cl", "values": [{"measurement": "NF-kB reporter", "setting": "[1]; [4]", "value": "1.07 ± 0.064"}, {"measurement": "NF-kB reporter", "setting": "[1]; agonist: LPS 0.1 ug/mL", "value": "1.02 ± 0.095"}, {"measurement": "NF-kB reporter", "setting": "[1]; agonist: MPLA […]", "value": "0.979 ± 0.031"}, {"measurement": "IRF reporter", "setting": "[2]; agonist: 3'3'-cGAMP 10 ug/mL", "value": "1.01 ± 0.036"}, {"measurement": "IRF reporter", "setting": "[2]; agonist: LPS 0.1 ug/mL", "value": "1.06 ± 0.051"}, {"measurement": "IRF reporter", "setting": "[2]; agonist: MPLA […]", "value": "0.974 ± 0.094"}, {"measurement": "viability score", "setting": "[3]", "value": "0.998 (active)"}]}, {"compound": "CC1(COc2ccc3c(c2)ncn3-c2ccc3cccc(N4CCC(N)CC4)c3n2)COC1", "values": [{"measurement": "NF-kB reporter", "setting": "[1]; [4]", "value": "0.379 ± 0.25"}, {"measurement": "NF-kB reporter", "setting": "[1]; agonist: LPS 0.1 ug/mL", "value": "0.397 ± 0.099"}, {"measurement": "NF-kB reporter", "setting": "[1]; agonist: MPLA […]", "value": "2.05 ± 0.24"}, {"measurement": "IRF reporter", "setting": "[2]; agonist: 3'3'-cGAMP 10 ug/mL", "value": "0.0544 ± 0.0038"}, {"measurement": "IRF reporter", "setting": "[2]; agonist: LPS 0.1 ug/mL", "value": "0.345 ± 0.037"}, {"measurement": "IRF reporter", "setting": "[2]; agonist: MPLA […]", "value": "0.339 ± 0.06"}, {"measurement": "viability score", "setting": "[3]", "value": "0.464 (inactive)"}]}, {"compound": "Cc1cccc(NC(=O)Cc2nnc(NC(=O)Nc3ccc(F)cc3)s2)c1", "values": [{"measurement": "NF-kB reporter", "setting": "[1]; [4]", "value": "1.02 ± 0.11"}, {"measurement": "NF-kB reporter", "setting": "[1]; agonist: LPS 0.1 ug/mL", "value": "1.03 ± 0.059"}, {"measurement": "NF-kB reporter", "setting": "[1]; agonist: MPLA […]", "value": "0.917 ± 0.055"}, {"measurement": "IRF reporter", "setting": "[2]; agonist: 3'3'-cGAMP 10 ug/mL", "value": "1 ± 0.051"}, {"measurement": "IRF reporter", "setting": "[2]; agonist: LPS 0.1 ug/mL", "value": "1.53 ± 0.12"}, {"measurement": "IRF reporter", "setting": "[2]; agonist: MPLA […]", "value": "1.11 ± 0.15"}, {"measurement": "viability score", "setting": "[3]", "value": "1.01 (active)"}]}, {"compound": "CS(=O)(=O)N(CC(=O)NCCSCc1cccc(Cl)c1)c1ccc(F)cc1", "values": [{"measurement": "NF-kB reporter", "setting": "[1]; [4]", "value": "0.742 ± 0.059"}, {"measurement": "NF-kB reporter", "setting": "[1]; agonist: LPS 0.1 ug/mL", "value": "1.06 ± 0.059"}, {"measurement": "NF-kB reporter", "setting": "[1]; agonist: MPLA […]", "value": "0.857 ± 0.07"}, {"measurement": "IRF reporter", "setting": "[2]; agonist: 3'3'-cGAMP 10 ug/mL", "value": "1.2 ± 0.03"}, {"measurement": "IRF reporter", "setting": "[2]; agonist: LPS 0.1 ug/mL", "value": "1.13 ± 0.1"}, {"measurement": "IRF reporter", "setting": "[2]; agonist: MPLA […]", "value": "0.867 ± 0.26"}, {"measurement": "viability score", "setting": "[3]", "value": "1.01 (active)"}]}]}
